Assay results as given in ChEMBL document CHEMBL4513216, “Probing the Open Global Health Chemical Diversity Library for Multistage-Active Starting Points for Next-Generation Antimalarials” (ACS Infect Dis, 2020).
The whole screen tested about 69,000 compounds, of which about 8,600 (12%) showed an effect of 50% or more. Shown is part of a subset that was picked to be rich in strong results.

System: Plasmodium berghei
Test: Screen against P. berghei liver stage (PbLuc), transformed with Luciferase, at 10uM
Type: functional, HepG2
Settings: tested at 10 uM

SMILES | INHIBITION [%]
COCC1CN(C(=O)c2ccoc2)Cc2cnn(CC3CCOCC3)c21 (stereo not drawn) | 51.4
CN(Cc1ccccc1Cl)C(C(=O)O)c1ccc(F)c(CO)c1 (stereo not drawn) | 63.8
c1ccc(CCN2CCN(C3CCOC4(CCOCC4)C3)CC2)nc1 (stereo not drawn) | 7.24
O=C1CC[C@H]2[C@H](CCN2C(=O)C2CCOCC2)N1Cc1ccncc1 | 7.11
CCc1n[nH]c(C2CN(C(=O)CCOCC(F)(F)F)CCO2)n1 (stereo not drawn) | 1.45
COc1ccc(C)cc1CN(C)CCCNS(C)(=O)=O | 23
CC(C)N(CCNC(=O)c1n[nH]c2ccccc12)C(C)C | 24.8
CNC(=O)CCS(=O)(=O)Cc1cc(Cl)c2c(c1)OCCCO2 | -11.4
COCCNC(=O)[C@@H]1C[C@H]2[C@H](CCN2c2cc(OC)ncn2)O1 | 7.53
CC(C)[C@]1(O)CN(C(=O)CNC(N)=O)C[C@H]1C | 39.9
O=C(O)[C@@H]1CN(C(=O)CCN2CCCCC2)C[C@H]1c1ccccc1 | -24
CSc1[nH]c(=O)c(C(=O)N2CCCC2c2cccs2)cc1C#N (stereo not drawn) | 53.3
CSc1ccc(CNC(=O)Cc2c(C)n[nH]c2C)cc1 | 21.8
O=C(CCc1nccs1)N1CCN(c2cccnn2)CC1 | 1.77
CCN(CC)CCNC(=O)c1cc(OC)c2ccoc2c1 | 31.1
NC(=O)CN1CCCN(C(=O)Cc2ccc(F)c(Br)c2)CC1 | 14.4
CC(C)(C)C(=O)N1CCC(COCc2ccccc2)C1 (stereo not drawn) | 11.9
CC(C)c1nnc2n1CCN(C(=O)Cc1csc(C(C)(C)C)n1)C2 | 1.35
O=c1cc(CN2CCCC(CCc3c(F)cccc3F)C2)[nH]c(=O)[nH]1 (stereo not drawn) | 58.5
CC(C)CNC(=O)Cc1cnc(-n2cccc2)s1 | 28.3
CC(C)n1c(=O)[nH]c2cn(-c3ccc(F)cc3)c(=O)n21 | 3.16
Cc1nc(-c2cccnc2)ncc1C(=O)N1CCC(c2ncc[nH]2)CC1 | 21.6
CS(=O)(=O)N1CCOCC2(CCN(Cc3ccoc3)CC2)C1 | 35.5
c1ncn(Cc2cn3c(n2)CN(CC2CCCC2)CC3)n1 | -16.9
O=C(c1ccc2[nH]cnc2c1)N1CCC(COc2ccccn2)CC1 | 32.3
Cc1c(-c2ccccc2)nc2c(c(C)c(C)n2CCN(C)C)c1N | -19.4

SMILES | INHIBITION [%]
CC(C)Oc1ccc(CN2CCCC(N3CCCC3)C2)cc1CO (stereo not drawn) | 20
CCOc1ccc(C(F)(F)F)cc1NC(=O)NCc1noc(C)n1 | -15
CC(=O)N1CC(C(=O)NC(C)c2cnn(C)c2C)C1 (stereo not drawn) | 8.57
CN(Cc1ccncc1)C1COC2(CCN(Cc3nccn3C)CC2)C1 (stereo not drawn) | 73
O=C(c1cc[nH]n1)N1CCN(C(c2ccccc2)C(F)(F)F)CC1 (stereo not drawn) | 17.1
CS(=O)(=O)c1snnc1C1CCN(Cc2cccnc2)CC1 | 48.6
Cc1noc(-c2ccc(N3CCCC(C(=O)O)C3)nc2)n1 (stereo not drawn) | -19.2
COc1ccccc1C1Cn2c(C)cnc2CN1Cc1c[nH]nc1C (stereo not drawn) | -14.2
Cc1cc(C)n(-c2ccc(C(C)NS(=O)(=O)CCCS(C)(=O)=O)cc2)n1 (stereo not drawn) | 47.4
CNS(=O)(=O)c1cccc(CNC(=O)c2cnn(C)c2C)c1 | 11.3
CCOc1ccc(CC(=O)N2CCN(c3nccn3CC)CC2)cc1 | 49.1
CCC1(CC)CC(=O)N(CC(O)c2ccc(F)cc2)C1=O (stereo not drawn) | -15
CCNS(=O)(=O)c1cccc(CSC)c1 | 19.4
CCCc1nc(C)c(C(=O)NCCn2nc3ccccn3c2=O)s1 | 52.8
CNC(=O)CN(C)C(=O)c1cc(Cl)c(I)cc1OC | 45.2
CCn1nc(C)cc1S(=O)(=O)N1CCC2(CCCN(C(C)C)C2=O)C1 (stereo not drawn) | 58.6
COc1ccc(-c2cnc(CN(CC(N)=O)C3CCCC3)o2)cc1 | 19.9
CN(Cc1ccc(C(=O)Nc2sccc2C#N)cc1)Cc1ccno1 | 15.9
O=C(CSc1nc2c(cnn2CCO)c(=O)[nH]1)NC1CCCCC1 | 39.2
COC[C@@]12CC[C@@H](N3CCOCC3)C[C@H]1CCN(c1nc(CO)cs1)C2 | 15.8
Cc1nc2cc(OCc3nc(C(=O)NC(C)(CO)CO)co3)ccc2s1 | 74.5
CCN(Cc1noc(CC(C)C)n1)Cc1ccccc1C | 42.4
Fc1cccc(N2CCOC3(CCCN(c4cnccn4)C3)C2)c1 (stereo not drawn) | 41
Cc1nc(O)c2nnn(C[C@H]3CCCN3C(=O)c3ccc(F)cc3)c2n1 | 8.72
Cc1ccc(NC2CCN(C(=O)c3cc(C)no3)CC2)nn1 | -25.85
Cc1nc(NC2CCCC2)c2c(n1)c(C)nn2C | 41.5

SMILES | INHIBITION [%]
Cn1ncc2c1C(COCC1CC1)CN(C(=O)c1ccoc1)C2 (stereo not drawn) | 25.6
Nc1cnc(-c2ccc(F)cc2Cl)cn1 | 38.2
CCc1ncc(C(=O)N2CCCOC(Cn3cccn3)C2)cn1 (stereo not drawn) | 40.2
Cc1ccn(-c2ccnc(N3CCN(c4ncccn4)CC3)n2)n1 | 44.9
CC(c1ccc(F)cc1F)N1CCN(CCC(=O)NC(N)=O)CC1 (stereo not drawn) | -8
CN(C)C(=O)CC1CC2(CCNCC2)c2cc(F)ccc21 (stereo not drawn) | 59.1
Cc1nc(N(CCC(N)=O)Cc2ccccc2)c2nc(C)oc2n1 | 48.8
CC(C)c1nc2n(n1)CC(NCc1ccncc1)CC2 (stereo not drawn) | 0.79
Cc1cc(N2CCN(C3CCSCC3)CC2)n2nc(C)c(C)c2n1 | 51.4
CN(Cc1nc(Cc2cccc(C(F)(F)F)c2)no1)C1CCCCC1 | 43.9
Cn1cc(C[C@H]2[C@H](O)CCN2C(=O)c2ccsc2)cn1 | 60.2
CCC[C@H]1CN(Cc2ccc(N(C)C)nc2)C[C@@H]1NC(=O)CO | 42.1
O=S1(=O)NCC2(CCN(c3ncccn3)CC2)COc2ccccc21 | -21.2
OCCn1cc(CN2CCN(CCOc3ccc(F)cc3)CC2)cn1 | 39.5
Cc1cnn(CC2CCCN2C(=O)Cc2ccc(C)nc2)c1 (stereo not drawn) | 17.4
O=C(NCC1CC1)[C@H]1C[C@H]2CN(C(=O)NCC3CCCCC3)C[C@@H]1O2 | 20.1
CCOC(=O)c1n[nH]cc1-c1cncn1CCn1nc(C)c(C)c1C | 12.3
COc1cccc2c(=O)n(Cc3cccnc3)cnc12 | -20
CC(C)NC(=O)N1CCOC2(CCCN(c3ncccc3F)C2)C1 (stereo not drawn) | 2.58
CC(C)c1cnc(CN2CCCC(c3cc(C(N)=O)[nH]n3)C2)o1 (stereo not drawn) | -0.113
O=C(c1cccnc1)N1CC[C@H](OCC2CC2)[C@@H]1Cc1cccnc1 | 34.8
N#Cc1cccc(CN2CC[C@@H]3CN(c4ncccn4)CCO[C@@H]3C2)c1 | 56.4
CCNC(=O)NCCc1csc(N2CCCC2)n1 | 39.7
COc1ccc(C)cc1CN(Cc1ncc(C)o1)C1CCN(C)C1 (stereo not drawn) | 23.7
CCOc1ccccc1N(C)Cc1nccn1C | 52.6
Cc1cnc(CNC(=O)[C@@]23CCO[C@@H]2CCN(C2CCCC2)C3)cn1 | 18.6

SMILES | INHIBITION [%]
Cc1oc(-c2ccsc2)nc1CN1CC[C@@H]2CCCC[C@H]2C1 | 28.4
Cc1nc(C)c2c(n1)CCN(Cc1ccsc1)CC2 | -5.08
CNC(=O)CCS(=O)(=O)Cc1cc(Cl)c2c(c1)OCCO2 | 15.3
CN(C)CC(=O)N1CCC2(CC1)COc1ccccc1S(=O)(=O)N(C)C2 | 50
COc1ccccc1N1CCN(C(=O)Cn2nccc2C)CC1(C)C | -56.6
c1ccc(Cn2cccn2)c(CNCc2cnc(N3CCCC3)nc2)c1 | 22.6
COc1ccc(-c2cc(C3CCOC3)c(C#N)c(N)n2)cn1 (stereo not drawn) | 6.69
CN1Cc2c(C(=O)Nc3cccnc3)ncn2-c2ccccc2S1(=O)=O | 45.1
Nc1nccnc1C1CN(C(=O)COc2cccnc2)CCO1 (stereo not drawn) | -50.3
COc1ccc2nc(CCNC(=O)c3cc(CC(C)C)no3)[nH]c2c1 | 55.5
O=C(c1ccnnc1)N1CC[C@@H](O)[C@@H]1Cc1ccccc1 | -3.58
Cc1nonc1CC(=O)N1C[C@H]2CC[C@@H](C1)N(Cc1ccccc1)C2=O | 0.139
COc1ncccc1C1CC(=O)Nc2cc(NS(C)(=O)=O)ccc21 (stereo not drawn) | 10.1
O=C(C1CCOCC1)N1CCOC(CC2CCCCC2)C1 (stereo not drawn) | 54.8
COc1cccc2c(=O)n(C3CCNCC3)cnc12 | 57.3
Cc1cc(C[C@@H]2CCC[C@H]2NCc2cc(F)ccc2F)on1 | -1.85
O=C(CO)N1CCC(CCc2ccnc(Nc3cnccn3)c2)CC1 | 36
Cc1cnn(CCNCc2cc(C#N)ccc2F)c1 | 34.15
CCN1CCN(CCCNC(=O)NC(C)c2nncn2C)CC1 (stereo not drawn) | 40
O=C(Cc1cccc(F)c1)N1C[C@H]2CN(Cc3cccnc3)C[C@H]2C1 | 0.112
CC(C)c1nnc2n1CCN(CCS(=O)(=O)c1ccccc1)C2 | 4.71
CN1CCN(C(=O)c2occc2CN2C(=O)Cc3ccccc32)CC1 | 37.9
Cc1cc(C(=O)N2CCN(c3nc4c(C(C)C)cccc4s3)CC2)on1 | 92.1
Cc1cnc2c(c1NCc1cccs1)c(=O)n(C)c(=O)n2C | 54.1
CNC(=O)C1Cn2ccnc2C2(CCN(Cc3cccc(C)n3)CC2)O1 (stereo not drawn) | 29.6
